About 8,800 targets were measured; listed, in parts, are those with a hit and a random draw of the rest. About 0.5% of all pairs of compound and target were hits.
Columns and labels:
Assay in all cases: log2 fold change, soluble protein after heating vs DMSO (PISA); higher = thermal stabilisation; K562 lysate, 10 uM; active = over 0.2 and 3.5 SD of the protein, either way, in both replicates (recomputed)
[1] = compound: Cc1cn(-c2cc(NC(=O)c3ccc(C)c(Nc4nccc(-c5cccnc5)n4)c3)cc(C(F)(F)F)c2)cn1 [nilotinib]
Summary of the method: (§1)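 Soluble protein was defined as the supernatant remaining after 21,000xg for 90 min, following pooling of heated aliquots and adjustment to 0.5% NP-40 at 4°C. Before that, crude K562 extract at 1 mg/mL protein in PBS pH 7.4 with 1 mM MgCl2 was treated with 10 μM compound for 30 min and heated for 3 min across 48°C-58°C. Quantification used TMTpro 16plex LC-MS/MS with channel sums equalised, and values are log-two fold changes in thermal stability relative to solvent controls from duplicates.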

[2] = compound: Cc1nc(Nc2n[nH]c3c2CN(C(=O)N[C@H](CN(C)C)c2ccccc2)C3(C)C)c2sccc2n1
Summary of the method: as §1

[3] = compound: Cc1nc(Nc2ncc(C(=O)Nc3c(C)cccc3Cl)s2)cc(N2CCN(CCO)CC2)n1 [dasatinib]
Summary of the method: as §1

[4] = compound: Cc1ncc(-c2ccnc(Nc3ccc(S(C)(=O)=O)cc3)n2)n1C(C)C
Summary of the method: as §1

[5] = compound: Cn1cc(-c2ccc3c(c2)CCN3C(=O)Cc2cccc(C(F)(F)F)c2)c2c(N)ncnc21
Summary of the method: as §1

[6] = compound: Cn1cc(CNCC2CCN(c3ncc(C(=O)NO)cn3)CC2)c2ccccc21 [quisinostat]
Summary of the method: as §1

[7] = compound: Cn1cncc1[C@@](N)(c1ccc(Cl)cc1)c1ccc2c(c1)c(-c1cccc(Cl)c1)cc(=O)n2C [tipifarnib]
Summary of the method: as §1

[8] = compound: NC(=O)Nc1cc(-c2cccc(F)c2)sc1C(=O)N[C@H]1CCCNC1
Summary of the method: as §1

[9] = compound: NC(=O)c1cnc(N[C@@H]2CCCC[C@@H]2N)nc1Nc1cccc(-n2nccn2)c1
Summary of the method: as §1

[10] = compound: NC1(c2ccc(-c3nc4ccn5c(=O)[nH]nc5c4cc3-c3ccccc3)cc2)CCC1
Summary of the method: as §1

Measured: log2 fold change

PTPN7 isoform 3 (UniProt P35236)
inactive: [1] -0.03 | [2] 0.017 | [3] -0.088 | [4] -0.021 | [5] 0.064 | [6] 0.008 | [7] 0.054 | [8] -0.006 | [9] -0.015 | [10] -0.043

PLEKHF1 (UniProt Q96S99)
Sequence of UniProt Q96S99 (Q96S99 whole entry, looked up): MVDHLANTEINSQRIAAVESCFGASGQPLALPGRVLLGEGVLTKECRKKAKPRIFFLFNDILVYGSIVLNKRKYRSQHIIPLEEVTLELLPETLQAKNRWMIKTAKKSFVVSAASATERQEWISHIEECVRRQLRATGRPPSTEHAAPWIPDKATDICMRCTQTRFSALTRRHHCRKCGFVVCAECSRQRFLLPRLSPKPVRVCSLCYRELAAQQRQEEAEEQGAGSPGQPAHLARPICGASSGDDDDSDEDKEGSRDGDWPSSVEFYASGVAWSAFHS
inactive: [1] -0.03 | [2] -0.028 | [3] -0.016 | [4] 0.012 | [5] -0.027 | [6] -0.009 | [7] -0.012 | [8] 0.021 | [9] -0.002 | [10] -0.023

PI4K2A (UniProt Q9BTU6)
Sequence of UniProt Q9BTU6 (Q9BTU6 whole entry, looked up): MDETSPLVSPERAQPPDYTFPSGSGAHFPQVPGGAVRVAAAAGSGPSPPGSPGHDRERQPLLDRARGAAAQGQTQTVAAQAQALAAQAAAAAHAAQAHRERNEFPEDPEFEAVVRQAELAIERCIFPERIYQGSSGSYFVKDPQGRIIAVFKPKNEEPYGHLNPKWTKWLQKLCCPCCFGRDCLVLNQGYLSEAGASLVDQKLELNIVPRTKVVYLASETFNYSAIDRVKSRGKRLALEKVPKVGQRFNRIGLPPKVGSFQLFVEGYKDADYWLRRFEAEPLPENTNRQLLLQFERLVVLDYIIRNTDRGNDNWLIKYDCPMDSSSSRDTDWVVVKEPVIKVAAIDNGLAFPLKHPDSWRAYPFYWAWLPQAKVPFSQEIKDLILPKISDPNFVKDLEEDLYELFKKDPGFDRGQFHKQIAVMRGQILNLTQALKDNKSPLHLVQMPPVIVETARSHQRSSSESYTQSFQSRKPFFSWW
active: [4] 0.207 | [9] 0.49
inactive: [1] 0.009 | [2] 0.03 | [3] -0.036 | [5] -0.024 | [6] 0.01 | [7] -0.064 | [8] 0.071 | [10] -0.004

PRKCB isoform 2 (UniProt P05771)
active: [2] 0.256 | [8] -0.416
inactive: [1] -0.014 | [3] -0.06 | [4] -0.093 | [5] -0.007 | [6] 0.017 | [7] -0.038 | [9] 0.181 | [10] -0.037

PFKFB3 isoform 4 (UniProt Q16875)
Sequence of UniProt Q16875 (Q16875 whole entry, looked up): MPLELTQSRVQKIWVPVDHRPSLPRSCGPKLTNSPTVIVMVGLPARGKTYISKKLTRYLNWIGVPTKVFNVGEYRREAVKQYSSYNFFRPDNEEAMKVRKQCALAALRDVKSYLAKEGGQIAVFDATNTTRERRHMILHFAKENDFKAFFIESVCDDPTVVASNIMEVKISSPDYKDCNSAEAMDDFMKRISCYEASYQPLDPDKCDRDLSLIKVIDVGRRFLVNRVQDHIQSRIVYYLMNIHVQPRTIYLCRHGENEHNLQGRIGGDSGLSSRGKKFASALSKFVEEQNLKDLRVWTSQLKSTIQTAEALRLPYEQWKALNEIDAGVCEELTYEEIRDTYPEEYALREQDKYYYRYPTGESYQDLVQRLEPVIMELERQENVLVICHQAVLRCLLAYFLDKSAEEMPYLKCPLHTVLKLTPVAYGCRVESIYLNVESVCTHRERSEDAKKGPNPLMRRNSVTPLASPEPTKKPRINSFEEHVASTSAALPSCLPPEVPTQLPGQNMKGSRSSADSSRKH
inactive: [1] 0.018 | [2] -0.023 | [3] -0.088 | [4] -0.021 | [5] 0.075 | [6] -0.012 | [7] 0.01 | [8] -0.025 | [9] -0.192 | [10] -0.001

PLEKHA5 isoform 6 (UniProt Q9HAU0)
inactive: [1] -0.052 | [2] 0.032 | [3] 0.006 | [4] -0.005 | [5] 0.021 | [6] -0.011 | [7] 0.009 | [8] 0.011 | [9] -0.008 | [10] -0.003

PRKCSH (UniProt P14314)
inactive: [1] 0.01 | [2] 0.016 | [3] 0.037 | [4] 0.041 | [5] -0.003 | [6] 0.088 | [7] 0.008 | [8] -0.006 | [9] -0.004 | [10] 0.036

PFKFB2 (UniProt O60825)
inactive: [1] -0.04 | [2] 0.011 | [3] 0.017 | [4] -0.043 | [5] 0.014 | [6] 0.024 | [7] -0.011 | [8] -0.046 | [9] -0.003 | [10] -0.009

PPCDC (UniProt Q96CD2)
Sequence of UniProt Q96CD2 (Q96CD2 whole entry, looked up): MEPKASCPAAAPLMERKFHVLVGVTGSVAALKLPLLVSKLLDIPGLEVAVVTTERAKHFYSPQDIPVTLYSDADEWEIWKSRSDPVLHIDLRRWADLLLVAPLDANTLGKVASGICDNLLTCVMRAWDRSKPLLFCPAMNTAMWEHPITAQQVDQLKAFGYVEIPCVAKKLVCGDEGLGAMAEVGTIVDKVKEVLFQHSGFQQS
inactive: [1] -0.002 | [2] -0.014 | [3] -0.06 | [4] -0.017 | [5] -0.04 | [6] -0.015 | [7] 0.022 | [8] 0.013 | [9] 0 | [10] 0.047

POLR2F (UniProt P61218)
inactive: [1] 0.023 | [2] -0.019 | [3] 0.274 | [4] 0.107 | [5] -0.015 | [6] -0.034 | [7] 0.015 | [8] 0.008 | [9] -0.052 | [10] -0.021

PIK3R2 (UniProt O00459)
Sequence of UniProt O00459 (O00459 whole entry, looked up): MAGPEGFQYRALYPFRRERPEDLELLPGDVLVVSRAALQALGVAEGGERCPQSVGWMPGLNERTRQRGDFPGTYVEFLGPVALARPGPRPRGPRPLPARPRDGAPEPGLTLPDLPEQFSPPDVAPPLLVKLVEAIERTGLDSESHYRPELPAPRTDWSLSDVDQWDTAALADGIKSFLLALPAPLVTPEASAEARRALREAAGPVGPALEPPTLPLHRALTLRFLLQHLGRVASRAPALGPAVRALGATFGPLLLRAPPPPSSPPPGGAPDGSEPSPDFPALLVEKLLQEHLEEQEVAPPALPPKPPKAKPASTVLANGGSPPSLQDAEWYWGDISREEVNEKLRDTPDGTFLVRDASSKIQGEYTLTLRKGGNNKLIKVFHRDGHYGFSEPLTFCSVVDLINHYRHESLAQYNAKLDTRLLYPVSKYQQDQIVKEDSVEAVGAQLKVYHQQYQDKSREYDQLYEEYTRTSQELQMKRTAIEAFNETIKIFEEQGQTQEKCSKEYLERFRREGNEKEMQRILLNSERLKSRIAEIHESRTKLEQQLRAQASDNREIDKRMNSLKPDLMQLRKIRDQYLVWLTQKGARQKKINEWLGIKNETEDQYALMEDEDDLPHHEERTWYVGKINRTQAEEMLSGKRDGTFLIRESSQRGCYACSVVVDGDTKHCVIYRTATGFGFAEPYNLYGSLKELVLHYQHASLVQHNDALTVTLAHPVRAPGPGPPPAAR
inactive: [1] 0.007 | [2] -0.006 | [3] -0.023 | [4] 0.003 | [5] -0.008 | [6] -0.04 | [7] -0.001 | [8] 0.031 | [9] 0.017 | [10] 0.263

PXMP4 (UniProt Q9Y6I8)
active: [7] 0.846
inactive: [1] -0.011 | [2] 0.014 | [3] 0.078 | [4] 0.013 | [5] -0.092 | [6] -0.146 | [8] 0.018 | [9] -0.018 | [10] -0.215

POC5 (UniProt Q8NA72)
inactive: [1] 0.01 | [2] 0.058 | [3] -0.159 | [4] 0.09 | [5] -0.081 | [6] 0.007 | [7] 0.005 | [8] -0.005 | [9] -0.128 | [10] 0.034

PFAS (UniProt O15067)
inactive: [1] 0.015 | [2] -0.023 | [3] -0.031 | [4] -0.017 | [5] 0.008 | [6] -0.037 | [7] 0.01 | [8] 0.01 | [9] 0.005 | [10] -0.009

PPP2CA (UniProt P67775)
Sequence of UniProt P67775 (P67775 whole entry, looked up): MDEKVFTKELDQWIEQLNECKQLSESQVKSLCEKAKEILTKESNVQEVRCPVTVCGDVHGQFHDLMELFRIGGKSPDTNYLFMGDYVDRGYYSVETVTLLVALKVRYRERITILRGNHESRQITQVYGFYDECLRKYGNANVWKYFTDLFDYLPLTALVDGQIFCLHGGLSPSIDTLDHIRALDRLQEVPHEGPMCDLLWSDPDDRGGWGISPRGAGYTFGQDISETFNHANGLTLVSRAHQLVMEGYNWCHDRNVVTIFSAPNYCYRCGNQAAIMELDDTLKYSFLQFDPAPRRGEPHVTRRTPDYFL
inactive: [1] -0.009 | [2] 0.037 | [3] 0.017 | [4] 0.009 | [5] 0.057 | [6] 0.185 | [7] 0.024 | [8] -0.093 | [9] -0.008 | [10] 0.023

PRKCA (UniProt P17252)
active: [9] 0.408
inactive: [1] -0.008 | [2] 0.227 | [3] -0.028 | [4] 0.095 | [5] -0.056 | [6] -0.035 | [7] 0 | [8] -0.067 | [10] -0.006

PRKAR2A (UniProt P13861)
inactive: [1] -0.036 | [2] -0.051 | [3] -0.065 | [4] -0.016 | [5] 0.017 | [6] 0.02 | [7] 0.025 | [8] -0.198 | [9] -0.037 | [10] -0.011

PCF11 (UniProt O94913)
Sequence of UniProt O94913 (O94913 whole entry, looked up): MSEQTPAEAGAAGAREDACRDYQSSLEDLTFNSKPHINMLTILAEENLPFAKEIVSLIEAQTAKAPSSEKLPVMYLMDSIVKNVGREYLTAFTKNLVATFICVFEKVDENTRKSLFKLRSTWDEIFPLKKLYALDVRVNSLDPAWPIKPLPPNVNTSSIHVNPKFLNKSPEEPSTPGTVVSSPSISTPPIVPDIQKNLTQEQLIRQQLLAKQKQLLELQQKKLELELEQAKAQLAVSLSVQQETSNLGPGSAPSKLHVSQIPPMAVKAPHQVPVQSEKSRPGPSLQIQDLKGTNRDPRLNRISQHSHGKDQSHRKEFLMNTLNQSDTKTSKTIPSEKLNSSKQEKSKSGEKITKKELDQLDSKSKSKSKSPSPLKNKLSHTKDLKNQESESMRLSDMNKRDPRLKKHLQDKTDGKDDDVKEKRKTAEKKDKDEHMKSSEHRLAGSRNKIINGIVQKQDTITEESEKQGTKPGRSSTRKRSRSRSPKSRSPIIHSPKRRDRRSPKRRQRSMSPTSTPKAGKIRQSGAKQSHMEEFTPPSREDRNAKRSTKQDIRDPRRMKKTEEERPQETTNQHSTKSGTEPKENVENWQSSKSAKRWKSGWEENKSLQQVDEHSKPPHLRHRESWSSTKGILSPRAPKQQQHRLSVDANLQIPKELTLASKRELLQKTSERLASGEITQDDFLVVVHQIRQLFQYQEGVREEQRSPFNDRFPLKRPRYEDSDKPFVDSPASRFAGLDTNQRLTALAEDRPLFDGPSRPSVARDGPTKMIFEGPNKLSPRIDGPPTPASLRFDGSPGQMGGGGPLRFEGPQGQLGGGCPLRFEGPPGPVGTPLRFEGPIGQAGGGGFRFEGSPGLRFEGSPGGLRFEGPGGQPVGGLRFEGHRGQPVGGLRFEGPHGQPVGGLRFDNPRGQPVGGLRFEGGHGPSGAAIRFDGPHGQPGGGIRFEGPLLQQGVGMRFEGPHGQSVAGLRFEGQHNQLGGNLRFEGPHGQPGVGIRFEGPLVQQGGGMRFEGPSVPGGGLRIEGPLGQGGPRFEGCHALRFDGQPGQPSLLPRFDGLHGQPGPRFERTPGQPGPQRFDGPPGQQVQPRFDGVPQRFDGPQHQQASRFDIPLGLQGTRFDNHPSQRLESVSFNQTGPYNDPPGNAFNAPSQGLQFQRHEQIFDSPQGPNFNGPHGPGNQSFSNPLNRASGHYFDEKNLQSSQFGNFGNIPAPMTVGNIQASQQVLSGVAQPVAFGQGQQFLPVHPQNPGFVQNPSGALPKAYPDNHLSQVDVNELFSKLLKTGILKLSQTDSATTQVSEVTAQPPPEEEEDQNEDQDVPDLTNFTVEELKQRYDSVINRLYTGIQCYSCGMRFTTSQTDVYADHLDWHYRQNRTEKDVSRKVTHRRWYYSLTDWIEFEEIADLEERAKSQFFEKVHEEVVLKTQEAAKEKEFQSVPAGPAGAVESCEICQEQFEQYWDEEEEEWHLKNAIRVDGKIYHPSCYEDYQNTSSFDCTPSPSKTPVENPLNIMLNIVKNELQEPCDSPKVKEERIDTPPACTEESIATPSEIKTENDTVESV
inactive: [1] -0.003 | [2] -0.001 | [3] -0.042 | [4] 0.023 | [5] -0.017 | [6] -0.004 | [7] -0.029 | [8] 0.019 | [9] -0.013 | [10] -0.012

PRRC2A (UniProt P48634)
inactive: [1] -0.044 | [2] 0.01 | [3] 0.004 | [4] 0.002 | [5] -0.003 | [6] 0.015 | [7] -0.036 | [8] 0.059 | [9] -0.011 | [10] 0.02

PTS (UniProt Q03393)
Sequence of UniProt Q03393 (Q03393 whole entry, looked up): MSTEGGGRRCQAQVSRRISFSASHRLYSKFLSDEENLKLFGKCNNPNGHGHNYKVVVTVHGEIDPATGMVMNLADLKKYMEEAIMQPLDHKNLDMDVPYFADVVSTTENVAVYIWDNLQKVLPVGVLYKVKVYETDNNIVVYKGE
inactive: [1] 0.172 | [2] 0.024 | [3] 0 | [4] -0.018 | [5] 0.082 | [6] -0.083 | [7] 0.112 | [8] 0.126 | [9] 0.006 | [10] -0.077

PSMB9 (UniProt P28065)
inactive: [1] 0.019 | [2] 0.092 | [3] -0.031 | [4] -0.098 | [5] -0.033 | [6] -0.213 | [7] 0.024 | [8] 0.027 | [9] 0.034 | [10] -0.076

PPP2R5C isoform 4 (UniProt Q13362)
inactive: [1] -0.012 | [2] -0.005 | [3] 0.031 | [4] -0.002 | [5] 0.017 | [6] -0.126 | [7] 0.021 | [8] 0.079 | [9] -0.013 | [10] -0.04

PRAME (UniProt P78395)
inactive: [1] 0.028 | [2] 0.005 | [3] -0.004 | [4] 0.001 | [5] -0.017 | [6] -0.081 | [7] -0.007 | [8] 0.053 | [9] -0.01 | [10] -0.006

POLB (UniProt P06746)
inactive: [1] 0.035 | [2] -0.013 | [3] 0 | [4] -0.026 | [5] 0.008 | [6] -0.028 | [7] 0.002 | [8] 0.022 | [9] 0.012 | [10] -0.053

PPP1R8 (UniProt Q12972)
inactive: [1] 0.004 | [2] -0.011 | [3] 0.03 | [4] 0.034 | [5] 0.025 | [6] -0.023 | [7] 0.013 | [8] -0.007 | [9] 0.01 | [10] -0.024

PRMT5 (UniProt O14744)
inactive: [1] 0 | [2] 0.005 | [3] 0.094 | [4] -0.024 | [5] -0.028 | [6] -0.027 | [7] 0 | [8] 0.035 | [9] -0.015 | [10] -0.019

POLD1 (UniProt P28340)
inactive: [1] 0.029 | [2] -0.004 | [3] -0.023 | [4] -0.011 | [5] 0.011 | [6] 0.01 | [7] -0.011 | [8] 0.015 | [9] 0.006 | [10] 0.003

PI4KB (UniProt Q9UBF8)
inactive: [1] 0.003 | [2] 0.145 | [3] 0.002 | [4] 0.165 | [5] 0.013 | [6] -0.072 | [7] -0.024 | [8] -0.026 | [9] -0.049 | [10] -0.014

POLA1 (UniProt P09884)
inactive: [1] -0.022 | [2] -0.01 | [3] 0.011 | [4] 0.017 | [5] 0.009 | [6] -0.028 | [7] -0.001 | [8] 0.029 | [9] 0.001 | [10] 0.008

PIGO (UniProt Q8TEQ8)
inactive: [1] -0.019 | [2] 0.055 | [3] -0.032 | [4] -0.19 | [5] 0.079 | [6] -0.119 | [7] 0.013 | [8] 0.301 | [9] 0.059 | [10] 0.041

PDXDC1 (UniProt Q6P996)
inactive: [1] 0.058 | [2] 0.064 | [3] -0.098 | [4] -0.024 | [5] 0.022 | [6] -0.035 | [7] -0.074 | [8] 0.019 | [9] 0.042 | [10] 0.012

PFKP (UniProt Q01813)
inactive: [1] 0.026 | [2] -0.014 | [3] 0.012 | [4] 0.003 | [5] 0.009 | [6] 0.024 | [7] 0.016 | [8] 0 | [9] -0.008 | [10] -0.004

PELO (UniProt Q9BRX2)
Sequence of UniProt Q9BRX2 (Q9BRX2 whole entry, looked up): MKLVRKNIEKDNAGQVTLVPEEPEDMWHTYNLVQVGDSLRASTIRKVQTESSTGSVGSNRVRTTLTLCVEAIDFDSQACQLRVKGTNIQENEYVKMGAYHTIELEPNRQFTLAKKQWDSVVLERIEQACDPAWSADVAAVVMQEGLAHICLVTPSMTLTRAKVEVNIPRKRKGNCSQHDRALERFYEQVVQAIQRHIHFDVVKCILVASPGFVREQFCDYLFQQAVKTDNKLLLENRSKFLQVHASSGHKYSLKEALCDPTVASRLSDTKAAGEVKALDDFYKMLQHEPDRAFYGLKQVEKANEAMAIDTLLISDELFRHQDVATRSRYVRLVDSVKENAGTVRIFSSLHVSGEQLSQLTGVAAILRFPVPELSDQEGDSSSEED
inactive: [1] 0.012 | [2] -0.025 | [3] 0.052 | [4] -0.026 | [5] 0.032 | [6] -0.022 | [7] 0.007 | [8] 0.037 | [9] 0.018 | [10] -0.029

PGRMC1 (UniProt O00264)
inactive: [1] 0.028 | [2] 0.015 | [3] 0.026 | [4] -0.078 | [5] 0.012 | [6] 0.106 | [7] 0.003 | [8] -0.059 | [9] 0.017 | [10] 0.056

PTK2 (UniProt Q05397)
inactive: [1] -0.032 | [2] 0.235 | [3] 0.083 | [4] 0.078 | [5] 0.18 | [6] -0.038 | [7] -0.046 | [8] 0.373 | [9] 0.081 | [10] 0.021

PRKAB2 (UniProt O43741)
inactive: [1] 0.033 | [2] 0.203 | [3] -0.049 | [4] 0.106 | [5] 0.042 | [6] -0.031 | [7] -0.031 | [8] 0.14 | [9] 0.036 | [10] 0.023

PCYT1B (UniProt Q9Y5K3)
Sequence of UniProt Q9Y5K3 (Q9Y5K3 whole entry, looked up): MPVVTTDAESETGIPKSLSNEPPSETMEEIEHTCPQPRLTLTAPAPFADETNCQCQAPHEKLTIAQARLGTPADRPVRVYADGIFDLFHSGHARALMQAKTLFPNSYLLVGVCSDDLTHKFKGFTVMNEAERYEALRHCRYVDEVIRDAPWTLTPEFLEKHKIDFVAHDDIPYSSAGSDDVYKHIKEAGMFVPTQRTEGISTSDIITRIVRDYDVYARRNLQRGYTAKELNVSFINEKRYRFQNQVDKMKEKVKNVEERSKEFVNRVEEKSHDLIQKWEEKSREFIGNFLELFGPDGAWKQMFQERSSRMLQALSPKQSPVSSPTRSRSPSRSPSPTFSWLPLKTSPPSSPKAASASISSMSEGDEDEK
inactive: [1] -0.079 | [2] -0.003 | [3] 0 | [4] 0.022 | [5] -0.026 | [6] 0.039 | [7] 0.047 | [8] -0.023 | [9] -0.008 | [10] 0.054

PRIMPOL (UniProt Q96LW4)
inactive: [1] 0.112 | [2] -0.089 | [3] 0.034 | [4] -0.15 | [5] -0.037 | [6] -0.039 | [7] 0.17 | [8] 0 | [10] -0.126
